A selection: hits, their analogues and other compounds. The true share with any hit is near 3.8%.
rTrxR1 inhibitor: qHTS Assay for Inhibitors of Mammalian Selenoprotein Thioredoxin Reductase 1 (TrxR1): qHTS; recombinant rTrxR1, NADPH fluorescence consumption, selenite substrate; Thioredoxin reductase 1, cytoplasmic (Rattus norvegicus), O89049; Potency, µM (doses to about 114 µM), without a hit: at the highest dose activity change, negative = inhibition, actives largely listed as inhibitors; 1% of 390,000 active; AID 588453, 2011; further: nearly all actives have a fitted effect of over 65% in size
Target sequence (O89049 whole entry, looked up): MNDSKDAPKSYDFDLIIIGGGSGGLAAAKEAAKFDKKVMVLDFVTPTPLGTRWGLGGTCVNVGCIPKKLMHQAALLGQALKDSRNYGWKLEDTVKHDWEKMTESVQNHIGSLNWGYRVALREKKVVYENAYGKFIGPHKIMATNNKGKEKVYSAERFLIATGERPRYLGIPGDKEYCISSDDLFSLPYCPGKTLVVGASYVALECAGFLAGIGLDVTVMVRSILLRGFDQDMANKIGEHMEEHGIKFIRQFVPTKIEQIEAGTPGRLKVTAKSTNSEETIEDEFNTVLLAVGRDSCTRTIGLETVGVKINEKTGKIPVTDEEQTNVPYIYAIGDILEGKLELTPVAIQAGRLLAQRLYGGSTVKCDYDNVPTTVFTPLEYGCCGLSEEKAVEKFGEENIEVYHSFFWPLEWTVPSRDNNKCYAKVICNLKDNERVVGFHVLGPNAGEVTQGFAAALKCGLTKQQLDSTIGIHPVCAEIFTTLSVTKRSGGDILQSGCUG
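Rat TrxR1 (90 nM in the dispensed reagent) was pre-reduced with 400 uM NADPH for 5 min at room temperature, then incubated with compound for 15 min. After 400 uM selenite was added, NADPH fluorescence (Ex 340/Em 450 nm) was followed for 8 min.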
Sfp PPTase inh: qHTS Assay for Inhibitors of Bacillus subtilis Sfp phosphopantetheinyl transferase (PPTase); Potency, µM, without a hit: largest response in the series, negative = inhibition, hits mostly inhibitors; 3.5% of 310,000 active; 4'-phosphopantetheinyl transferase ffp (Bacillus subtilis), Q9F4F7; Biochemical Sfp PPTase activity, qHTS; AID 1490, 2009;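 further: the enzyme is Sfp with the accession as filed and its product quenches rhodamine fluorescence; 0% = enzyme reaction without inhibitor and -100% = no enzyme wells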
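Step 1, compound plus 15 nM Sfp-PPTase, 15 min, room temperature. Step 2, add rhodamine-CoA (5 uM) and BHQ-2-YbbR (12.5 uM). Step 3, read 525/598 nm fluorescence at 0 and 30 min.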
VDR inh: Inhibitors of the vitamin D receptor (VDR): qHTS; Vitamin D3 receptor (Homo sapiens), P11473; AID 504847, 2011; 0.93% of 400,000 active; VDR-SRC2-3 peptide fluorescence polarization, 2 h; Potency, µM, without a hit: max response, negative = inhibition, usual class: inhibitors
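FP read-out; VDR + SRC2-3 coactivator peptide; 23 nl compound by pintool; 2 h RT incubation; reagents held at 4 deg C, protected from light.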
GLS inh: qHTS for Inhibitors of Glutaminase (GLS); Glutaminase kidney isoform, mitochondrial (Homo sapiens), O94925; GLS enzymatic activity, qHTS titration; Potency, µM (highest dose often 45.5 µM), without a hit: top-dose activity change, negative = inhibition, usual class: inhibitors; 0.21% of 410,000 active; AID 624170, 2012
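Read-out is an Amplex red fluorescence increase coupled through glutamate oxidase and HRP, measured before and after 30 min room-temperature incubation. hKGA is in 45 mM KH2PO4 (pH 8.2) with 0.02% Tween-20; glutamine added as 1mM solution.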
KAT2A inh: qHTS Assay for Inhibitors of GCN5L2; Histone acetyltransferase KAT2A (Homo sapiens), Q92830; GCN5L2 HAT assay, ThioGlo1 CoA-SH fluorescence; Potency, µM (highest dose often 58.9 µM), for the others: at the highest dose activity change, negative = inhibition, usual class: inhibitors; 0.21% of 390,000 active
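Enzyme at 20nM final was mixed with library compounds for 15 min at room temperature. Peptide H3(1-25) at 75uM, acetyl-CoA at 70uM and ThioGlo1 at 50uM were then added. Plates were read immediately and after 20 min (Ex340nm/Em540nm).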
TrxR1 substrate: qHTS Assay for Substrates of Mammalian Selenoprotein Thioredoxin Reductase 1 (TrxR1): qHTS; Thioredoxin reductase 1, cytoplasmic (Rattus norvegicus), O89049; purified TrxR1 substrate turnover, NADPH consumption readout; Potency, µM (top dose mostly 114 µM), for inactives: top-dose activity change, negative = substrate turnover; 0.01% of 390,000 active; AID 588456, 2011; further: nearly all actives have a fitted effect of over 50% in size
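Rat TrxR1, dispensed at 90 nM, was prereduced with 400 uM NADPH (final) for 5 min at ~22 deg C, then incubated with compound 15 min before 400 uM selenite. A first-read NADPH fluorescence drop versus no-compound background flagged substrates.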
* marks the source's active call; other numbers are inactive results; ? = inconclusive; · = not tested or not shown; ! = repeats disagree; [ ] = remark or other dose. The call rests on the fitted dose curve; in most records, active means well fitted curve in the direction sought with a large enough effect; inconclusive means small, poorly fitted or top-dose-only effect, or another doubt; inactive means no such curve, though single readings can be large; an effect the other way counts as inactive or inconclusive. Unless noted, on the % scale 0 is the no-effect control and ±100 the full control effect; potency means the concentration at half of the fitted maximal effect.

SMILES	rTrxR1 inhibitor	Sfp PPTase inh	VDR inh	GLS inh	KAT2A inh	TrxR1 substrate
Cc1ccc(OCCN2CCN(CC(O)Cn3c4ccccc4c4ccccc43)CC2)cc1 (stereo not drawn)	·	45µM*	·	·	-10%	·
Cc1cccc(N2CCN(C(=O)c3ccc4c(c3)NC(=O)C(CSCc3ccc(F)cc3)N4)CC2C)c1 (stereo not drawn)	·	56µM*	·	·	?	·
C[C@H]1CN([C@@H](C)CO)S(=O)(=O)c2ccc(Br)cc2O[C@@H]1CN(C)C(=O)c1cccnc1	·	·	·	-7%	·	·
O=C(COC(=O)/C=C/c1ccco1)NC1CCCCC1	50µM*	·	-17%	-2%	-1%	-12%
Cc1cc(=O)[nH]c(SCC(=O)Nc2nc3ccccc3s2)n1	22%	79µM*	?	4%	-16%	-5%
C=CC(C1=CC(=O)C(OC)=CC1=O)c1ccc(OC)cc1 (stereo not drawn)	·	40µM*	11µM*	·	-12%	·
O=C(NP(=O)(N1CCOCC1)N1CCOCC1)C1=C(N2CCOCC2)/C(=C\c2ccccc2)CC1	14µM*	0%	?	1%	-3%	41%
Cc1ccc(C(=O)CCS(=O)(=O)c2ccc(Cl)cc2)cc1	0.56µM*	7%	?	1%	1%	-1%
COCCCN1C(=O)C2C(C(=O)Nc3cccc(Cl)c3)C3C=CC2(O3)C1C(=O)NC1CCCCC1 (stereo not drawn)	18%[57.1 µM]	4%	-4%	7%	-4%	7%[57.1 µM]
CCCCC(O)(CCCC)C(=O)NN(C(=O)OCC)c1ccccc1	-6%	8%	17%	-9%	0%	-5%
NC(=O)c1c(NC(=O)c2ccncc2)sc2c1CCCC2	-4%	9%	5%	-9%	-12%	-7%
Cn1c(=O)c(-c2ccc(F)cc2)nc2cnc(N3CCOCC3)nc21	·	14%	-3%	·	-3%	·
Cc1cccc(-n2c(O)c(C=Nc3ccccc3)c3ccccc3c2=O)n1	17%[57.1 µM]	0%	32µM*	-12%	-6%	-1%[57.1 µM]
Cc1cc(C(=O)c2ccccc2)cc(C)c1O	3%[57.1 µM]	·	-5%	5%	·	8%[57.1 µM]
S=c1[nH]ncn1-c1ccccn1	-5%[57.1 µM]	22µM*	18%	7%	-6%	16%[57.1 µM]
CCCCCCCOc1ccc(C2(C)NC(=O)NC2=O)cc1 (stereo not drawn)	8%[57.1 µM]	18%	-3%	-14%	-19%	-12%
Fc1ccc(C2CC(c3ccco3)=NN2c2ccccc2)cc1 (stereo not drawn)	61%[57.1 µM]	8%	-4%	0%	-10%	269%[57.1 µM]
Cc1ccc(/C=c2\s/c(=C(/C#N)C(=O)N3CCCC3)n(Cc3ccco3)c2=O)s1	25µM*	13µM*	-8%	-4%	-14%	-15%
O=C(NC(=S)Nc1ccccc1N1CCOCC1)c1sc2ccccc2c1Cl	-4%	-15%	7%	24%	-1%	-2%
CCOC(=O)c1sc(=S)n(-c2ccc(OC)cc2)c1N	16%[57.1 µM]	4%	9%	0%	-9%	0%[57.1 µM]
O=C(CNCc1cccs1)NC12CC3CC(CC(C3)C1)C2	7%[57.1 µM]	-10%	-18%	6%	-12%	-9%
[O-]/C(=C(\C(=S)Nc1ccc(SC(F)F)cc1)[n+]1cccc(CO)c1)c1ccc(Cl)s1	17%[57.1 µM]	?	13%	2%	-5%	-2%[57.1 µM]
Nc1ncc(S(=O)(=O)NCc2ccc(F)cc2)cn1	-2%[57.1 µM]	·	-4%	8%	-5%	-4%[57.1 µM]
Cc1ccc(CC(C(=O)O)C(C)C(=O)Nc2ccc(F)cc2)cc1 (stereo not drawn)	-8%	14%	?	0%	-2%	-8%
O=C(c1ccc(Cn2c(=S)[nH]c3cc4c(cc3c2=O)OCO4)cc1)N1CCN(c2ccccc2)CC1	34%[57.1 µM]	11%	4%	-11%	-5%	-1%[57.1 µM]
SMILES	rTrxR1 inhibitor	Sfp PPTase inh	VDR inh	GLS inh	KAT2A inh	TrxR1 substrate
O=C(CCSc1ccc(Cl)cc1)c1ccco1	10µM*	8%	?	5%	-9%	4%
CCN(CC)S(=O)(=O)c1ccc(C(=O)/C=C/c2ccc(-c3ccc([N+](=O)[O-])cc3)o2)cc1	-20%	79µM*	?	0%	24%	-2%
COc1cc(OC)c(C2CC(=O)N3CN(C)CSC3=C2C#N)cc1OC (stereo not drawn)	-26%[57.1 µM]	3.5µM*	?	-4%	?	1%[57.1 µM]
Cc1cc(C)cc(C(=O)NCCCc2ccccc2)c1	14%	-16%	3%	-7%	-1%	3%
O=S(c1ccccc1O)S(=O)c1ccccc1O (stereo not drawn)	129%	·	35µM*	-50%	·	-9%
C[C@@H]1O[C@@H](OC[C@H]2O[C@@H](Oc3cc(O)c4c(=O)cc(-c5ccc(O)c(O)c5)oc4c3)[C@H](O)[C@@H](O)[C@@H]2O)[C@H](O)[C@H](O)[C@H]1O	-15%	·	-19%	?	-10%	-19%
COc1cc(C(=O)NCCNc2nc3cc(C)ccc3cc2C#N)cc(OC)c1OC	46%	9%	-6%	-8%	-6%	78%
CCOC(=O)c1cc([N+](=O)[O-])c([N+](=O)[O-])cc1NC(C)=O	3.2µM*	-11%	?	17%	-4%	-5%[57.1 µM]
Cc1ccc(NC(=O)c2nc[nH]c2C(=O)Nc2ccc(C)cc2)cc1	24%[57.1 µM]	4%	-1%	6%	4%	12%[57.1 µM]
S=c1[nH]nc(-c2ccc(Br)cc2)n1-c1ccc2c(c1)OCCO2	-30%[57.1 µM]	40µM*	-15%	?	-9%	4%
CCNc1nc(NCC)n2c(SCC(=O)Nc3ccc(F)cc3)nnc2n1	23%[11.4 µM]	·	-8%	94%	-5%	11%[57.1 µM]
